Measurements: the supplement of paper PMC12282887
± gives the standard deviation of the averaged measurements.

Experiments:
Assay in all cases: promoter activity interaction Z-score (Lux/OD deviation from empty-vector control); higher = stronger promoter induction by the compound
[1] = system: E. coli BW25113 micFp lux reporter; settings: 157.2 µg/ml
Procedure, shortened: (§1)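 Low-copy luxCDABE promoter reporters were carried by E. coli BW25113, either wild type or lacking one of three genes, grown in 40 µl LB Lennox in 384-well plates at 37°C. Each compound was run at four 1:2 dilutions in biological duplicates, with OD600 and luminescence read every 30 min for 12 h. Integration used 0–8 h for wild type and 1–9 h for deletion strains, and wells under 10% of the median growth value were removed. Luminescence normalised to growth was fitted against a control, and the Z-transformed residual is the score.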

[2] = system: E. coli BW25113 ompFp lux reporter
Procedure, shortened: as §1

[3] = system: E. coli BW25113 robp lux reporter
Procedure, shortened: as §1

[4] = system: E. coli BW25113 soxSp lux reporter
Procedure, shortened: as §1

[5] = system: E. coli BW25113 tolCp lux reporter
Procedure, shortened: as §1

[6] = 19.7 µg/ml, genetic background: wild type
[7] = 19.7 µg/ml, genetic background: ΔmarA
[8] = 19.7 µg/ml, genetic background: Δrob
[9] = 19.7 µg/ml, genetic background: ΔsoxS
[10] = 39.3 µg/ml, genetic background: wild type
[11] = 39.3 µg/ml, genetic background: ΔmarA
[12] = 39.3 µg/ml, genetic background: Δrob
[13] = 39.3 µg/ml, genetic background: ΔsoxS
[14] = 78.6 µg/ml, genetic background: wild type
[15] = 78.6 µg/ml, genetic background: ΔmarA
[16] = 78.6 µg/ml, genetic background: Δrob
[17] = 78.6 µg/ml, genetic background: ΔsoxS
[18] = 157.2 µg/ml, genetic background: wild type
[19] = 157.2 µg/ml, genetic background: ΔmarA
[20] = 157.2 µg/ml, genetic background: Δrob
[21] = 157.2 µg/ml, genetic background: ΔsoxS

CC(=O)[C@H]1CC[C@H]2[C@@H]3CCC4=CC(=O)CC[C@]4(C)[C@H]3CC[C@]12C [Progesterone]
promoter activity interaction Z-score ([1]; genetic background: Δrob): -0.0152 ± 0.04 | promoter activity interaction Z-score ([1]; genetic background: ΔsoxS): 0.0431 ± 0.32 | promoter activity interaction Z-score [2, 6]: -0.534 ± 0.033 | promoter activity interaction Z-score [2, 7]: -0.169 ± 0.36 | promoter activity interaction Z-score [2, 8]: -0.0375 ± 0.16 | promoter activity interaction Z-score [2, 9]: -0.19 ± 0.42 | promoter activity interaction Z-score [2, 10]: -0.381 ± 0.1 | promoter activity interaction Z-score [2, 11]: -0.611 ± 0.036 | promoter activity interaction Z-score [2, 12]: 0.0341 ± 0.39 | promoter activity interaction Z-score [2, 13]: -0.905 ± 0.22 | promoter activity interaction Z-score [2, 14]: -0.604 ± 0.2 | promoter activity interaction Z-score [2, 15]: -0.705 ± 0.19 | promoter activity interaction Z-score [2, 16]: -0.397 ± 0.063 | promoter activity interaction Z-score [2, 17]: -0.681 ± 0.46 | promoter activity interaction Z-score [2, 18]: -0.672 ± 0.32 | promoter activity interaction Z-score [2, 19]: -0.651 ± 0.19 | promoter activity interaction Z-score [2, 20]: -1.43 ± 0.17 | promoter activity interaction Z-score [2, 21]: -1.51 ± 0.4 | promoter activity interaction Z-score [3, 6]: 0.215 ± 0.46 | promoter activity interaction Z-score [3, 7]: -0.134 ± 0.11 | promoter activity interaction Z-score [3, 8]: 0.137 ± 0.78 | promoter activity interaction Z-score [3, 9]: 0.0784 ± 0.35 | promoter activity interaction Z-score [3, 10]: -0.384 ± 0.091 | promoter activity interaction Z-score [3, 11]: -0.498 ± 0.18 | promoter activity interaction Z-score [3, 12]: -0.00268 ± 0.38 | promoter activity interaction Z-score [3, 13]: -0.408 ± 1.2 | promoter activity interaction Z-score [3, 14]: 0.0849 ± 0.14 | promoter activity interaction Z-score [3, 15]: -0.366 ± 0.29 | promoter activity interaction Z-score [3, 16]: -0.234 ± 0.65 | promoter activity interaction Z-score [3, 17]: -0.171 ± 0.34 | promoter activity interaction Z-score [3, 18]: -0.26 ± 0.16 | promoter activity interaction Z-score [3, 19]: -0.185 ± 0.13 | promoter activity interaction Z-score [3, 20]: -0.798 ± 0.68 | promoter activity interaction Z-score [3, 21]: -1.05 ± 0.11 | promoter activity interaction Z-score [4, 6]: -0.199 ± 0.29 | promoter activity interaction Z-score [4, 7]: -0.22 ± 0.01 | promoter activity interaction Z-score [4, 8]: 0.0249 ± 0.041 | promoter activity interaction Z-score [4, 9]: -0.00845 ± 0.063 | promoter activity interaction Z-score [4, 10]: -0.25 ± 0.099 | promoter activity interaction Z-score [4, 11]: -0.192 ± 0.018 | promoter activity interaction Z-score [4, 12]: -0.155 ± 0.04 | promoter activity interaction Z-score [4, 13]: -0.315 ± 0.23 | promoter activity interaction Z-score [4, 14]: -0.226 ± 0.1 | promoter activity interaction Z-score [4, 15]: -0.147 ± 0.072 | promoter activity interaction Z-score [4, 16]: -0.0586 ± 0.098 | promoter activity interaction Z-score [4, 17]: -0.236 ± 0.25 | promoter activity interaction Z-score [4, 18]: -0.226 ± 0.079 | promoter activity interaction Z-score [4, 19]: -0.186 ± 0.028 | promoter activity interaction Z-score [4, 20]: -0.48 ± 0.037 | promoter activity interaction Z-score [4, 21]: -0.776 ± 0.47 | promoter activity interaction Z-score [5, 6]: -0.462 ± 1.4 | promoter activity interaction Z-score [5, 7]: 0.741 ± 0.62 | promoter activity interaction Z-score [5, 8]: -0.127 ± 0.85 | promoter activity interaction Z-score [5, 9]: -0.377 ± 0.42 | promoter activity interaction Z-score [5, 10]: 0.606 ± 1 | promoter activity interaction Z-score [5, 11]: 0.0914 ± 0.43 | promoter activity interaction Z-score [5, 12]: 0.494 ± 1 | promoter activity interaction Z-score [5, 13]: -1.65 ± 1.1 | promoter activity interaction Z-score [5, 14]: -0.308 ± 0.37 | promoter activity interaction Z-score [5, 15]: 0.451 ± 1.3 | promoter activity interaction Z-score [5, 16]: 0.161 ± 0.71 | promoter activity interaction Z-score [5, 17]: 0.0688 ± 1.3 | promoter activity interaction Z-score [5, 18]: -0.227 ± 0.23 | promoter activity interaction Z-score [5, 19]: 0.167 ± 0.12 | promoter activity interaction Z-score [5, 20]: -0.116 ± 0.74 | promoter activity interaction Z-score [5, 21]: 0.764 ± 1
